Data reported in PubChem BioAssay (Tox21).
More than one record can exist for a structure, and the calls need not agree. The source made the active and inactive calls. Entries that show only a call come without a potency. Calls follow the shape of the dose curve; as a rule, active = well fitted inhibition curve with a large enough effect in the repeat runs (not every such curve was filed as active); inconclusive = weak or mixed curves; inactive = flat fitted curve, though single readings scatter.

biological target: Thyrotropin-releasing hormone receptor (Homo sapiens) (UniProt P34981); experiment: qHTS assay to identify small molecule antagonists of the thyrotropin-releasing hormone receptor (TRHR) signaling pathway (AID 1346877); settings: TRHR-HEK293, TRH-induced calcium fluorescence, antagonist mode; series mostly up to 51.3 µM
In short: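 TRHR-expressing HEK293 cells loaded with calcium dye for 2 h at 37 C; compounds pre-incubated 5 min at room temperature before TRH challenge at 1 nM final. Intracellular calcium fluorescence read kinetically for 3 min; 15 concentrations in triplicate.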
Potency is read from the fitted curve at half-maximal effect.

Chain of Thyrotropin-releasing hormone receptor (Homo sapiens) (P34981 whole entry, looked up): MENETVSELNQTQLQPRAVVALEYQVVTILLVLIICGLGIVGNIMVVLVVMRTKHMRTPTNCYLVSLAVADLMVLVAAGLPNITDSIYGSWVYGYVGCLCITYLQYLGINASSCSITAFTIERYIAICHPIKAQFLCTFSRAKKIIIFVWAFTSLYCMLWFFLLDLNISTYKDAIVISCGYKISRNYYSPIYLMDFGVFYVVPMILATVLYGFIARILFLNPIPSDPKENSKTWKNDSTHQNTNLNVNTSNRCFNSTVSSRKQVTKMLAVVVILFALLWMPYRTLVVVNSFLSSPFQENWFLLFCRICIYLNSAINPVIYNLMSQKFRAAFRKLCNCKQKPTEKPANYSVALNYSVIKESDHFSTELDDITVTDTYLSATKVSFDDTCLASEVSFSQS

Structure (SMILES)	Potency
O=c1[nH]c(=O)n([C@H]2CCCO2)cc1F	inactive
C=CCNC(N)=S	inactive
c1ccc2c(c1)ccc1ccccc12	inactive
CC(=O)OCC(=O)[C@@]12N=C(C)O[C@@H]1C[C@H]1[C@@H]3CCC4=CC(=O)C=C[C@]4(C)[C@H]3[C@@H](O)C[C@@]12C	inactive
Cc1ccc2oc(=O)ccc2c1	inactive
CCC(O)OC(O)CC (configuration not stated)	inactive
O=C(O)c1ccc(C(=O)O)cc1	inactive
CCCCCCCCCCCCc1ccccc1	inactive
CCCCCC1=CCCC1=O	inactive
CCCCC(CC)COC(=O)CCCCC(=O)OCC(CC)CCCC (configuration not stated)	inactive
CCCCCC(N)=O	inactive
CC(=O)c1ccccc1	inactive
CSCCC=O	inactive
Cc1ccc(N(C)C)cc1	inactive
CCCCCCCC(=O)OC	inactive
CCc1cccc(C)c1N	inactive
OCC(CO)(CBr)CBr	inactive
CC[C@H](C)C(=O)O[C@H]1C[C@@H](C)C=C2C=C[C@H](C)[C@H](CC[C@@H]3C[C@@H](O)CC(=O)O3)[C@H]21	38.5 µM (active) and inactive
CN(C)CCCN	inactive
O=S1(=O)CC=CC1	inactive
CC(C)(C)[C@@H](O)[C@@H](Cc1ccc(Cl)cc1)n1cncn1	inactive
C#CCN(C)Cc1ccccc1	inactive
C[Si](O[Si](C)(C)C)O[Si](C)(C)C	inactive
Oc1cccc2ccccc12	inactive
CCCCCC/C(C=O)=C\c1ccccc1	inactive
CCCCCCCCCCCCCCO	inactive
Nc1cc([N+](=O)[O-])ccc1O	inactive
